Bioassay records from PubChem BioAssay.
A selection: hits, their analogues and other compounds. The true share with any hit is near 2%.
TDP43 rescue: inhibitors of TDP-43 toxicity in yeast. TDP-43 expressing yeast growth rescue, BacTiter-Glo, 24 h. Potency, µM (titrated, usually from 46.1 µM), without a hit: top-dose growth rescue (activation), hits mostly activators. 410,000 tested, 1.8% active; note: potency is the fitted concentration of half-maximal effect; % of control where 0% means no effect; nearly all actives have a fitted effect of over 50% in size
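Luminescence from BacTiter-Glo reports growth of TDP-43-expressing yeast after 24 hr at 30 deg C with compound. Cells were raffinose-pregrown to mid-log, then seeded in galactose medium at OD600=0.02.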
Abeta yeast res: compounds reversing amyloid beta toxicity in yeast; Potency, µM (series often up to 46.1 µM), usual class: activators; yeast expressing A-beta42, growth rescue, OD600, 48 h; response scale: 0% DMSO, 100% iron-clioquinol control; 410,000 tested, 0.063% active; note: potency is the fitted concentration of half-maximal effect; nearly all actives have a fitted effect of over 55% in size
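Yeast growth medium received pinned compounds, then yeast cells expressing toxic A-beta were added; plates incubated at 30 C for 48 hr. Growth read as absorbance at 600 nm, normalized to DMSO and equimolar FeCl3 plus clioquinol controls.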
LDHA inh: LDHA (human) enzyme inhibition; purified LDHA, NADH/diaphorase-resazurin fluorescence; active compounds read low; activity change, % (values are at about 110 or 230 µM); 480,000 tested, 0.15% active; in the data active = activity change below about -30%; inconclusive = mostly about -25% to -30%;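 note: plate controls were DMSO wells for no effect and wells without enzyme for full effect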
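Enzyme activity of human lactate dehydrogenase 5 (2 nM; 0.06 mM NADH, 0.2 mM pyruvate, 5 min, RT) is measured via a resazurin/diaphorase fluorescence readout of residual NADH.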
FUS yeast rescue: rescues growth of FUS-expressing yeast | S. cerevisiae FUS-expressing, growth rescue, OD600, 24 h | Potency, µM (series often up to 76.6 µM), hits mostly activators | 390,000 tested, 0.24% active | AID 1347120;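 note: potency is the fitted concentration of half-maximal effect; plate controls were DMSO vehicle for no effect and reference control for full effect; nearly all actives have a fitted effect of over 55% in size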
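Galactose (2%) drives FUS expression in yeast precultured in raffinose; seeding density OD 0.005. Test compounds incubated 24hr at 30C and 99% humidity before absorbance at 600 nm was measured.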
aSyn rescue: rescues yeast growth from alpha-synuclein toxicity; Yeast expressing alpha-synuclein, growth rescue, BacTiter-Glo, 24 h; 370,000 tested, 0.14% active; Potency, µM (doses to about 46.1 µM), for inactives: at the top dose growth rescue (activation), usual class: activators; AID 652106; note: potency is the fitted concentration of half-maximal effect; % of control where 0% means no effect; nearly all actives have a fitted effect of over 65% in size
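Galactose-induced alpha-syn yeast (OD600=0.02, raffinose-pregrown) + pinned cpd, 24 hr, 30 deg C; growth by BacTiter-Glo luminescence. Growth restoration scores as activation.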
mIDH1 inhibitor: human IDH1 R132H inhibition | O75874 | IDH1-R132H enzyme, NADPH consumption, diaphorase/resazurin fluorescence | Potency, µM (series often up to 76.6 µM), inactives show at the top dose activity change, negative = inhibition, hits mostly inhibitors | 390,000 tested, 0.093% active | AID 602179; note: potency is the fitted concentration of half-maximal effect; % is set by controls: 0 for no effect and ±100 for the full control effect; nearly all actives have a fitted effect of over 65% in size
Target sequence (O75874 whole entry R132H, stated change not applied): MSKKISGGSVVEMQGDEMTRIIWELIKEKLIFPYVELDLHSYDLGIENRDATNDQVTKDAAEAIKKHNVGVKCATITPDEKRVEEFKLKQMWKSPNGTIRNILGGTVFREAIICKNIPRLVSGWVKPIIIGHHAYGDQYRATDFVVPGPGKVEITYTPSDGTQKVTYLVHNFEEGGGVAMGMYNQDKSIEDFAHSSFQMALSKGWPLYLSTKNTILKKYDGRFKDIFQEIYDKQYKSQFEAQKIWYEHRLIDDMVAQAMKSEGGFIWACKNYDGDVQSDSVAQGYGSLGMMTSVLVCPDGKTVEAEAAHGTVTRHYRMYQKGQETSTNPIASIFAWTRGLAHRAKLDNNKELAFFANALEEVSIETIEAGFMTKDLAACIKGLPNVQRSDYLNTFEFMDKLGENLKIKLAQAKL
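IDH1-R132H (0.5 ug/mL dispensed) in pH 7.5 Tris buffer was preincubated 30 min with compound, then given a substrate mix of 0.016 mM NADPH and 2 mM alpha-KG for 80 min at room temperature; remaining NADPH was read by diaphorase/resazurin fluorescence.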
Numbers without * were called inactive; i = inactive; ? = inconclusive; . = no result given; [ ] = dose if it differs, or a comment. Unless noted, calls come from the whole dose curve; as a rule, active = well fitted curve in the direction sought with a large enough effect; inconclusive = small, poorly fitted or top-dose-only effect, or another doubt; inactive = no such curve, though single readings can be large; an effect the other way counts as inactive or inconclusive.

SMILES	TDP43 rescue	Abeta yeast res	LDHA inh	FUS yeast rescue	aSyn rescue	mIDH1 inhibitor
O=C1c2ccccc2CCC12N=NCC2c1ccc(Br)cc1 (stereo not given)	13µM*	i	0	i	.	-2%
COCCCC1CCN(C(=O)c2cc(COc3cc(C)ccc3C)on2)CC1	28µM*	i	-1	?	-6%	-3%
COc1cc(NC(=O)CSc2nc3nc(C)c(Cc4ccc(C)cc4)c(C)n3n2)cc(OC)c1	20%	i	4	32µM*	.	0%
COc1cccc(CNC(=O)C(C)n2c(=O)cc(-c3ccccc3)c3c(C)nn(C)c32)c1 (stereo not given)	22µM*	i	-4	i	.	7%
Cc1ccc(S(=O)(=O)CCC(=O)c2ccc(O)cc2O)cc1	14µM*	i	-2	i	7%	-2%
Cc1cccc(C(C)C)c1NC(=O)CCl	.	.	5	.	.	.
N#Cc1c(C(F)(F)F)cc(-c2ccccc2)nc1SC/C=C/c1ccccc1	.	.	2	.	.	.
C[N+]12CC[N+](C)(CC1)CC2	.	.	-22	.	.	.
COc1ccc(C(C)(O)c2nc(/C=C/c3ccccc3)cs2)cc1 (stereo not given)	35µM*	?	-5	i	?	.
Cc1ccc(CNC(=O)C(C)n2c(=O)cc(-c3ccccc3)c3c(C)nn(C)c32)cc1 (stereo not given)	22µM*	i	4	i	.	-11%
O=C(c1ccc(COc2ccccc2)o1)N1CCN(S(=O)(=O)c2ccccc2Cl)CC1	16µM*	i	1	i	0%	4%
Clc1cccc(CSc2ncn(-c3ccccc3)n2)c1	13µM*	i	-6	i	4%	4%
Cc1cc(C)c(NC(=O)CNC(=O)c2cc3cc(Cl)ccc3nc2C)c(C)c1	.	.	1	.	.	.
O=C(Nc1nnc(-c2ccccc2)o1)c1cc(Cl)sc1Cl	-4%	?	-7	i	3.2µM*	-3%
COc1ccc(CN(Cc2ccccc2)Cc2cc(=O)n3cc(C)sc3n2)cc1OC	.	.	3	.	.	.
Nc1cc([N+](=O)[O-])cc2oc(-c3ccccc3)cc12	35µM*	i	1	i	11%	0%
COC(=O)c1ccc(Cn2nc([N+](=O)[O-])c(Br)c2C)cc1	14µM*	?	-2	i	?	10%
N#Cc1ccccc1COC(=O)CCC(=O)c1cccs1	22%	i	-7	i	-6%[1.84 µM]	-14%
CC(C)CNc1ncnc2c1sc1nc(C(C)C)c3c(c12)CC(C)(C)OC3	.	.	12	.	.	.
Cc1ccc(/C=C/C(=O)OCn2nnc3ccccc3c2=O)o1	18µM*	i	-3	i	?	4%
CC(C)C1NC(=O)N(Cc2coc(-c3cccc(F)c3)n2)C1=O (stereo not given)	.	.	7	.	.	.
COc1ccc(Cl)cc1-c1cc(C(=O)NCc2ccco2)[nH]n1	?	i	-6	i	13%	.
C=CCNc1ccc(C(=O)O)cc1	14µM*	i	-2	i	11%	4%
Cn1cnc2c1c(=O)n(Cc1ccc(Cl)cc1Cl)c(=O)n2C	22µM*	i	-13	i	14%	-5%
CC1C(=O)N(Cc2cn(CCC3OCCO3)nn2)CCS(=O)(=O)N1Cc1ccc(-c2ccc(Cl)c(Cl)c2)cc1 (stereo not given)	16µM*	i	-6	?	26%	-22%
SMILES	TDP43 rescue	Abeta yeast res	LDHA inh	FUS yeast rescue	aSyn rescue	mIDH1 inhibitor
CNC(=S)Nc1ccc(C23CC4CC(CC(C4)C2)C3)cc1	-6%[0.397 µM]	7.1µM*	-1	i	-7%	-9%
NNC(=S)Nc1ccc(OC(F)(F)F)cc1	3%	11µM*	-4	i	0%	7%
O=C(Nc1ccccc1N1CCN(C(=O)c2ccccc2)CC1)c1ccccc1Cl	?	i	-1	i	-6%	-1%
COC(=O)N1C(=O)[C@](CC(C)C)(c2ccccc2)N1C(=O)OC	?	i	-6	i	0%	-8%[38.3 µM]
Cc1cc2cc(C(=O)N3CCc4c([nH]c5ccccc45)C3c3ccccn3)ccc2o1 (stereo not given)	25µM*	i	1	?	?	10%
CCN1CCN(c2c(S(=O)(=O)c3ccc(OC)cc3)cnc3cc(OC)c(OC)cc23)CC1	19%	i	-2	i	.	-13%
Cc1ccc(SCc2[nH]nc3c2C(c2cccnc2)C(C#N)=C(N)O3)cc1 (stereo not given)	-20%	i	0	i	1%	-3%
CC(C)c1ccc(OCC(=O)NNC(=S)NC(=O)c2ccco2)c(Br)c1	10µM*	i	-4	i	15%	-1%
CCOC(=O)c1ccc(-n2cccc2/C=C2\NC(=O)N(CC(=O)Nc3ccccc3C)C2=O)cc1	.	.	-7	.	.	.
N/C(=N\OC(=O)C12CC3CC(CC(C3)C1)C2)c1ccncc1	13µM*	i	1	i	-18%	1%
COC(=O)c1sc2nc3c(cc2c1N)C(=O)CC(C)(C)C3	-21%	i	-1	i	1%	0%
O=C(NCc1ccccn1)c1ccc(C(F)(F)F)cc1	.	.	-1	.	.	.
NC(C(=O)O)c1cccnc1 (stereo not given)	.	.	6	.	.	.
N#Cc1ccccc1S(=O)(=O)N1CCN(CC(O)CN2CCOCC2)CC1 (stereo not given)	10%	i	-45*	i	5%	2%
Cc1ccc(S(=O)(=O)/N=C2\SC(CC(=O)Nc3ccc(F)cc3)C(=O)N2c2ccccc2)cc1 (stereo not given)	1%	i	-4	.	-8%	2%
COC(=O)c1ccc(COC(=O)c2csc3c2CCCC3)o1	.	.	5	.	.	.
CN(C)CCCN(C(=O)c1cccc(C(F)(F)F)c1)c1nc2ccc(F)cc2s1	.	.	6	.	.	.
CC(C)C[C@@H](CN1CCC[C@H]1CN1C(=O)C(=O)NC[C@@H]1Cc1ccc(O)cc1)N1C[C@H](Cc2ccccc2)N(CC2CCCCCC2)C(=O)C1=O	1%	i	3	i	-1%	.
COC(=O)c1ccc(Cn2c(C)c(C(=O)NCc3ccc([N+](=O)[O-])cc3)sc2=O)o1	12%	i	2	i	-3%	.
CCOc1cccc(-c2nnc3sc(C4CCCCC4)nn23)c1	18µM*	i	-3	?	-5%	0%
O=C(CCCn1c2ccccc2c(=O)c2ccccc21)Nc1cccc(Cl)c1	35µM*	i	-4	?	.	3%
Cc1ccc(CNc2ccc(N3CCCCC3)cc2)s1	.	.	12	.	.	.
O=C(CCc1ccccc1)NNC(=O)c1cc(Cl)ccc1O	-11%[1.82 µM]	i	0	i	4%	-4%
Cc1ccc2nc(-c3ccc(N)cc3)cc(C(=O)O)c2c1	.	.	10	.	.	.
CCCNc1ncnc2c1c(-c1ccccc1)cn2-c1ccccc1	22µM*	i	1	?	.	?
